Out of some 16,000 compounds screened, about 2,600 (16%) were called active. Roughly 20% stayed inconclusive and do not appear here. Not all results are given here. Unmarked numbers belong to inactive results. The call rests on the fitted dose curve; in most records, active means well fitted curve in the direction sought with a large enough effect; inconclusive means small, poorly fitted or top-dose-only effect, or effect the other way; inactive means no such curve, though single readings can be large or run the other way.
These compounds were tested against Cytochrome P450 2D6 (Homo sapiens) (UniProt P10635) (assay: Cytochrome panel assay with activity outcomes). Conditions: recombinant CYP, pro-luciferin dealkylation, luminescence, p450-cyp2d6; series mostly up to 57.1 µM; activity, negative = inhibition: at the top concentration.
Chain of Cytochrome P450 2D6 (Homo sapiens) (P10635 whole entry, looked up): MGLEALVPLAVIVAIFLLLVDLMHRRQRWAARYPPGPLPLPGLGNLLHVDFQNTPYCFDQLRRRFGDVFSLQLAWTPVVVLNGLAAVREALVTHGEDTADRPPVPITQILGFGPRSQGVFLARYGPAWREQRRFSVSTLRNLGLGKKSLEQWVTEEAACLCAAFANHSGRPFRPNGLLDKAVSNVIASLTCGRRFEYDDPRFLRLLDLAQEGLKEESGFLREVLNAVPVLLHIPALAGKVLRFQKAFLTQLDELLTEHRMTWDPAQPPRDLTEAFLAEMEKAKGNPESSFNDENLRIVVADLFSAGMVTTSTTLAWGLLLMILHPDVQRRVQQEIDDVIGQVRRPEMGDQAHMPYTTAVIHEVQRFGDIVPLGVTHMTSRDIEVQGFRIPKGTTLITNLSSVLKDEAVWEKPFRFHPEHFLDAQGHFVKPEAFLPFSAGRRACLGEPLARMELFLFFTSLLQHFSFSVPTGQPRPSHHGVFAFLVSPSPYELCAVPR
On the % scale 0 is the no-effect control and ±100 the full control effect.

Compound | activity, negative = inhibition | AC50
Cc1cccc(CNc2ccnc(-c3cccnc3)n2)c1 | – | 631 nM (active)
CNCCCCCCCCSc1nc(C(C)C)ccc1C(=O)c1cccs1 | – | 6.31 nM (active)
FC(F)(F)c1cc(-c2ccco2)nc(NCCc2ccccc2)n1 | – | 5010 nM (active)
C#CCCCO/N=C1/C[C@@H](O)[C@@H](O)[C@@H]2[C@@H]3C(=O)N(C4CCCCC4)C(=O)[C@H]3CC[C@H]12 | 18.1% [at 11.4 µM] | –
COC(=O)C1=C(C)NC(C)=C(C(=O)OCCSc2ccccc2)[C@@H]1C | – | 25100 nM (active)
O=C(N/N=C/c1ccc([N+](=O)[O-])s1)c1ccccc1Br | -20.2% | –
Cc1cc(NC(=O)CSc2nc3ccsc3c(=O)n2CCCCC(=O)O)no1 | -30.2% | –
C#CCCCO/N=C1/C[C@@H](O)[C@@H](O)[C@@H]2[C@@H]3C(=O)N(CCC(=O)OCC)C(=O)[C@H]3CC[C@@H]12 | -5.32% [at 11.4 µM] | –
CCC(=O)N1CCN(C(=O)c2ccccc2)CC1 | 2.19% | –
Clc1ccc(-c2nnc(-c3ccc(Br)cc3)c(N3CCSCC3)n2)cc1 | -5.11% | –
CCCC(O)(CCC)C(=O)NN1CCCCC1 | 17.5% | –
CN1CCN(c2nc3c(c(=O)n(C)c(=O)n3C)n2C)CC1 | 6.17% [at 11.4 µM] | –
c1cncc(-c2nc(N3CCNCC3)c3ccccc3n2)c1 | – | 7940 nM (active)
CO/N=C\c1ccc(C(=O)N2[C@H](c3ccc(C)cc3)[C@@H](C)CC[C@H]2C(=O)OC)cc1 | 16% [at 11.4 µM] | –
COC(=O)c1ccccc1NC(=O)c1ccc(COc2ccc(C)c(C)c2)o1 | -19.6% | –
Nc1c2c(nc3ccccc13)CCC[C@H]2O | -6.84% | –
CN(C(=O)CN(CCO)CC(=O)N(C)C(C)(C)Cc1ccccc1)C(C)(C)Cc1ccccc1 | – | 3160 nM (active)
O=c1[nH]ncc2c3ccccc3n(Cc3ccccc3)c12 | 9.17% | –
COc1ccc(C2/C(=C(/O)c3ccccc3)C(=O)C(=O)N2c2ccccn2)c(OC)c1 (configuration not stated) | 1.83% | –
Cc1occc1C(=O)NNC(=O)c1ccc(F)cc1 | -29% | –
CCCn1c(=O)c2[nH]c(C3CCCC3)nc2n(CCC)c1=O | -6.79% | –
Cc1cc2c(cc1S(N)(=O)=O)S(=O)(=O)CCC2 | 5.14% [at 25.6 µM] | –
COc1ccccc1Nc1nc(-c2sc(NC(=O)c3ccc([N+](=O)[O-])cc3)nc2C)cs1 | 12.1% | –
COc1ccc(-c2nc3cnc(N4CCNCC4)nc3n(Cc3ccc(F)cc3)c2=O)cc1 | -0.475% | –
CO[C@H]1COC(=O)[C@H]2CCCN2C(=O)[C@@H](C)COC(=O)C/C=C\[C@@H]1C | 19.9% [at 11.4 µM] | –

Compound | activity, negative = inhibition | AC50
CSc1nc(C)c2c(n1)N(c1ccc(C(F)(F)F)cc1)CC2 | 7.98% | –
N#C/C(=C/c1cccc(C(F)(F)F)c1)c1nc(CCN2C(=O)c3ccccc3C2=O)cs1 | -10.9% | –
CC(=O)OC[C@@H]1O[C@@H](O/N=C2/C[C@@H](O)[C@@H](O)[C@@H]3[C@@H]4C(=O)N(C5CCCCC5)C(=O)[C@H]4CC[C@H]23)[C@H](OC(C)=O)[C@H](OC(C)=O)[C@@H]1OC(C)=O | – | 3980 nM (active)
CCN(c1ccccc1)S(=O)(=O)c1ccc(NC(=S)NC(=O)c2cccs2)cc1 | -14.7% | –
CC(=O)OC[C@@H]1O[C@H](CCON=C(C)C)C=C[C@@H]1OC(C)=O | -4.81% [at 11.4 µM] | –
O=C1O[C@@H]([C@H](O)[C@H](O)[C@H](O)CO)[C@@H](O)[C@@H]1O | 7.22% [at 11.4 µM] | –
O=C(NCc1n[nH]c(=S)n1-c1ccccc1)c1ccc(S(=O)(=O)N2CCOCC2)cc1 | 14.4% | –
COC(=O)[C@@]1(Cc2ccc(F)cc2)[C@@H]2C(=CC(=O)[C@H]2CC(=O)C(=O)N2CCCC2)CN1C(=O)c1ccccc1 | -13.8% | –
CC(=O)Nc1ccc(C(=O)NNC(=O)CCc2ccccc2)cc1 | 0.797% | –
CCCCN(C)S(=O)(=O)c1ccc(C(=O)Nc2nnc(CSC)o2)cc1 | 14.6% | –
CCOC(=O)N1CCN(C(=O)c2cc(-c3ccc(F)cc3)[nH]c2C)CC1 | -13.3% | –
CN(C)CC(C)(C)CN1c2ccccc2Sc2ccccc21 | – | 200 nM (active)
Cc1ccc(C(=O)N/N=C\c2ccc[nH]2)cc1[N+](=O)[O-] | -6.03% | –
Nc1ccccc1CCCC(=O)O | -8.09% [at 11.4 µM] | –
Cn1c(=O)c2c(nc(N3CCN(c4ccccn4)CC3)n2Cc2ccccc2Cl)n(C)c1=O | 2.07% | –
Cc1cccc(NC2(C(F)(F)F)N=C(c3ccccc3)NC2=O)n1 (configuration not stated) | 19.5% | –
CC(C)(C)C1CCC(OCC(O)CN2CCN(c3ccccc3)CC2)CC1 (configuration not stated) | – | 6310 nM (active)
CCOC(=O)c1c(CC(C)C)csc1NC=O | -12.9% | –
O=C(/C=C/Nc1ccccc1)c1ccc(Oc2ncccn2)cc1 | -24.4% | –
CC(C)COP(=O)(OCC(C)C)C(O)c1ccccc1F (configuration not stated) | -0.495% | –
Cn1c(=O)c2cc(S(=O)(=O)NCCC(=O)Nc3ccc(Cl)cc3)ccc2n(C)c1=O | -13.9% | –
C(=N/Nc1nnc2c(n1)[nH]c1ccccc12)/c1cccnc1 | -5% [at 11.4 µM] | –
COc1ccc(NC(=O)C(F)(F)F)cc1OC | 3.91% | –
O=S(=O)(c1ccccc1)N1CCC2(CC1)CN(C(c1ccccc1)c1ccccc1)C2 | – | 2510 nM (active)
CO/N=C\[C@@H](NS(=O)(=O)c1ccc(C)cc1)[C@H](C)/C=C\CC(=O)OC | -13.5% [at 11.4 µM] | –

Compound | activity, negative = inhibition | AC50
O=C(c1cc(C(F)(F)F)cc(C(F)(F)F)c1)N1CCC2(CC1)CN(c1ccccc1)C2 | 8.07% | –
O=S(=O)(N/N=C\c1cn(-c2ccccc2)nc1-c1ccccc1)c1ccccc1 | – | 112 nM (active)
O=C(CN(C(=O)CSc1nc2ccccc2o1)c1cccc(F)c1)NC1CCCCC1 | – | 12600 nM (active)
COc1ccc(CN[C@H](C)C(=O)O)cc1 | 6.89% [at 11.4 µM] | –
Nc1ccc2c3c(cccc13)C(=O)NC2=O | -2.93% | –
O=C(Nc1cccc(F)c1)N1CC[C@@]2(CCCN(C(=O)c3cc(C(F)(F)F)cc(C(F)(F)F)c3)C2)C1 | 0.812% | –
CCOC(=O)C1CCCN(c2ncnc3c2cnn3-c2cccc(C)c2)C1 (configuration not stated) | -19.6% | –
COCCNc1nc(-c2ccccc2C(F)(F)F)nc2ccccc12 | -2.92% | –
CCN(CC)CCN1c2ccccc2Sc2ccc3ccccc3c21 | – | 631 nM (active)
O=C(O)CCc1ccc(-c2ccccc2)[nH]1 | 3.02% [at 11.4 µM] | –
CC(=O)c1ccc(NC(=O)C2CC(c3ccc(F)cc3)=NO2)cc1 (configuration not stated) | -28.2% | –
COC(=O)c1ccccc1OCC(=O)N1CCN(c2ccc(Cl)cc2)CC1 | -8.14% | –
CCN(CC)S(=O)(=O)c1cc(C(=O)Nc2ccncc2)ccc1Cl | – | 2240 nM (active)
COc1cc2cc3c(N)c(C(=O)Nc4sc(C)c(C)c4C#N)sc3nc2cc1OC | -0.0904% | –
Cc1ccc(S(=O)(=O)N/N=C/c2ccc(OC3CSC3)cc2)cc1 | 5.99% | –
O=C(NCCc1ccccc1)N1c2ccccc2Sc2ccccc21 | – | 20000 nM (active)
CC(=O)OC[C@@H]1O[C@H](C/C=N\OC[C@@H](O)COCc2ccco2)C=C[C@@H]1OC(C)=O | -5.26% [at 11.4 µM] | –
CCc1sc(N(C(=O)Cc2ccccc2)c2cccc(F)c2)nc1-c1ccc(C)cc1 | 3.54% | –
COc1ncc2nc(CCc3ccccc3)c(=O)n(CCc3ccccc3)c2n1 | -5.83% | –
CC1CCN(CCOc2cc(Cl)ccc2Cl)CC1 | – | 447 nM (active)
C=CCN=C1CC(C)(C)CC(=O)/C1=C(\O)c1ccccc1 | 18.3% | –
c1ccc(Nc2ncnc3ccc(-c4cccnc4)cc23)cc1 | -13.8% | –
NC(N)=Nc1nc2ccc([N+](=O)[O-])cc2[nH]1 | 2.98% [at 11.4 µM] | –
O=C(Nc1ccccc1)/C(=C\c1ccncc1)NC(=O)c1ccccc1 | -8.98% | –
CCOC(=O)Nc1nc(-c2ccccc2)c(C)s1 | 1.52% [at 11.4 µM] | –

Compound | activity, negative = inhibition | AC50
COc1ccc(O[C@H]2C=C[C@@H](c3ccccc3)O[C@H]2CO/N=C(/C)CCC(=O)OC[C@@H]2O[C@H](C#Cc3ccccc3)C=C[C@@H]2Oc2ccc(C)cc2)cc1 | 11.9% [at 11.4 µM] | –
Cc1cc(-c2n[nH]c(=S)o2)c(C)n1-c1ccccc1 | -6.27% | –
O=C(NC(NCc1ccccc1)C(Cl)(Cl)Cl)c1cccnc1 (configuration not stated) | -17.4% | –
COC(=O)c1sccc1NC(=O)CSc1cc(Cl)ccc1Cl | -7.42% | –
Cc1nc2cnc(Oc3cccc(Cl)c3)nc2n(C[C@H]2CCCO2)c1=O | 4.36% | –
Cc1cnc(CNc2cc(-c3ccccc3C)ncn2)cn1 | -0.691% | –
COC(=O)c1ccc(CCc2cc(O)ccc2O)cc1 | 7.07% [at 11.4 µM] | –
C=C(NC(=O)C(=C)NC(=O)c1csc(C2=N[C@@H]3c4csc(n4)[C@@H]4NC(=O)c5csc(n5)[C@@H]([C@](C)(O)[C@H](C)O)NC(=O)[C@@H]5CSC(=N5)/C(=C/C)NC(=O)[C@@H]([C@H](C)O)NC(=O)c5csc(n5)[C@]3(CC2)NC(=O)[C@@H](C)NC(=O)C(=C)NC(=O)[C@@H](C)NC(=O)[C@@H]([C@@H](C)CC)N[C@H]2C=Cc3c([C@H](C)O)cc(nc3[C@@H]2O)C(=O)O[C@H]4C)n1)C(N)=O | -0.464% [at 25.6 µM] | –
CC1(C)CC(=O)C(C(C#Cc2ccccc2)C2=C(O)CC(C)(C)CC2=O)=C(O)C1 | -10.5% | –
O=C(Cc1ccc(S(=O)(=O)N2CCOCC2)s1)Nc1nc2c(s1)CCCC2 | -28.9% | –
Cc1ccc2nc(N/N=C/c3ccccc3C#N)nc(-c3ccccc3)c2c1 | – | 1260 nM (active)
C[C@@H](C(=O)Nc1ccc2ccccc2c1)[C@@H]1C[C@@]1(C)[C@@H](N)c1ccccc1 | – | 12600 nM (active)
C[C@@]1(O)CCOC(=O)C1 | -3.8% [at 25.6 µM] | –
CCOC(=O)c1c(NC(=O)CSc2nnc(C)s2)sc2c1CCCCC2 | – | 7940 nM (active)
CC(C)NC(=O)C(C)n1cccc1C(=O)c1ccccc1 (configuration not stated) | 1.03% | –
N/N=C1/CC(=O)NC(=O)N1 | -6.83% [at 11.4 µM] | –
Cc1ccc(C)c(S(=O)(=O)NC(CC(C)C)C(=O)O)c1 (configuration not stated) | 10.7% | –
O=C1COc2ccccc2CN1 | -0.0301% | –
O=C(CN(Cc1ccco1)C(=O)c1ccccc1)Nc1ccc(Cl)c(Cl)c1 | – | 25100 nM (active)
Cc1nn(C)c(Oc2cccc(Cl)c2)c1C=O | -4.06% | –
Cc1[nH]c(N)nc(=S)c1CCCNc1ccccc1 | -8.46% [at 11.4 µM] | –
C/C(=N/S(=O)(=O)c1ccc(Cl)c(Cl)c1)OCC(C)(C)C | 8.65% [at 11.4 µM] | –

— PubChem BioAssay AID1851 (National Center for Advancing Translational Sciences (NCATS), 2009)
